Assay outcomes from PubChem BioAssay.
Hits are enriched below; roughly 12% of the tested compounds scored in any of these assays.
Pf growth 96h – P. falciparum growth inhibition at 96 hours. P. falciparum luciferase reporter growth, 96 h. Potency, µM (doses to about 28.7 µM), for inactives: at the highest dose activity change, negative = inhibition, actives largely listed as inhibitors. 320,000 compounds, 6.9% hits. AID 504834; also: % is scaled to controls: 0 for no effect and ±100 for the full control effect
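Erythrocytes infected with luciferase-expressing P. falciparum were dispensed at 2% hematocrit and 0.05% parasitemia (final), then incubated with compounds 96 hours at 37 C in 5% CO2. Luminescence after detection reagent addition reported growth.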
AmpC detergent – AmpC beta-lactamase inhibition with detergent present; AID 485294; Potency, µM (highest dose often 114 µM), for the others: at the highest dose activity change, negative = inhibition, usual class: inhibitors; 370,000 compounds, 0.041% hits; AmpC hydrolysis of nitrocefin, absorbance 480 nm, 0.01% Triton;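 also: 0% = no-compound wells and -100% = no-enzyme wells; nearly all actives have a fitted effect of over 25% in size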
Target sequence (P00811 whole entry, looked up): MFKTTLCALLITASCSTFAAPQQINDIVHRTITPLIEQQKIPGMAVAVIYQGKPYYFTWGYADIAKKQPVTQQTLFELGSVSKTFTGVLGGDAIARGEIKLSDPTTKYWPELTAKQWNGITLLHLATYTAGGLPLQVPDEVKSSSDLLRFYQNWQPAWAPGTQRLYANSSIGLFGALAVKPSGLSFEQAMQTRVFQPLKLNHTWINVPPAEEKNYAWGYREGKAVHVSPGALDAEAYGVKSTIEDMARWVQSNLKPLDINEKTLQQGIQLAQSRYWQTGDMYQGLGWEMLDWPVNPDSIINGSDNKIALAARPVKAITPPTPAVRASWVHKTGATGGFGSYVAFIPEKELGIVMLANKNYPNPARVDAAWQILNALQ
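20 mM phosphate pH 7.0 + 0.01% (detergent screen) or 0.0001% Triton X-100; 5.3 nM AmpC reagent; cpd preinc 15 min RT; nitrocefin (800 uM stock) to start; A480 q20 s × 4 min; Activity was normalised to no-enzyme and no-compound control wells.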
Pf growth 48h – P. falciparum growth inhibition at 48 hours (one generation); 310,000 compounds, 5.9% hits; Potency, µM (top dose mostly 28.7 µM), for the others: top-dose activity change, negative = inhibition, actives largely listed as inhibitors; P. falciparum luciferase growth in erythrocytes, 48 h; also: % is scaled to controls: 0 for no effect and ±100 for the full control effect
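Here the parasites carry a stable luciferase gene and grow inside erythrocytes in Albumax-based RPMI medium with compound for one erythrocytic cycle. Activity is scored as loss of luminescent signal.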
AmpC no deterg – blocks E. coli AmpC beta-lactamase in detergent-free assay; P00811; AmpC nitrocefin hydrolysis, absorbance 480 nm, 0.0001% Triton; Potency, µM (titrated, usually from 57.1 µM), for the others: at the top dose activity change, negative = inhibition, usual class: inhibitors; 330,000 compounds, 0.52% hits; AID 485341;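 also: plate controls were no compound for no effect and no enzyme for full effect; nearly all actives have a fitted effect of over 20% in size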
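20 mM phosphate pH 7.0 + 0.01% (detergent screen) or 0.0001% Triton X-100; 5.3 nM AmpC reagent; cpd preinc 15 min RT; nitrocefin (800 uM stock) to start; A480 q20 s × 4 min; Activity was normalised to no-enzyme and no-compound control wells.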
SARS PLP yeast – blocks SARS-CoV papain-like protease in a yeast assay | S. cerevisiae expressing SARS-CoV PLpro, growth rescue | Potency, µM (titrated, usually from 32.9 µM), without a hit: top-dose activity, positive = growth rescue, usual class: activators | 330,000 compounds, 0.19% hits | AID 485353; calls by dose curve; also: 0% is about no effect; nearly all actives have a fitted effect of over 55% in size
Sm TGR block – inhibitors of Schistosoma mansoni thioredoxin glutathione reductase; 360,000 compounds, 3% hits; AID 485364; Potency, µM (highest dose often 114 µM), for the others: at the highest dose activity change, negative = inhibition, hits mostly inhibitors; purified TGR, DTNB reduction, TNB absorbance 405 nm; also: % is scaled to controls: 0 for no effect and ±100 for the full control effect; nearly all actives have a fitted effect of over 60% in size
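TGR 20 nM + NADPH 100 uM (dispensed conc.), cpd preinc 15 min RT; start with NADPH (500 uM addition) then DTNB (15 mM addition). Kinetic TNB absorbance, 405 nm filter. Four-parameter Hill fit across titration.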
* = called active by the depositor; ? = inconclusive; nt = not tested or not shown. Unless noted, calls follow the shape of the dose curve; as a rule, active = well fitted curve in the direction sought with a large enough effect; inconclusive = small, poorly fitted or top-dose-only effect, or another doubt; inactive = no such curve, though single readings can be large; an effect the other way counts as inactive or inconclusive. Potency is read from the fitted curve at half-maximal effect.

SMILES	Pf growth 96h	AmpC detergent	Pf growth 48h	AmpC no deterg	SARS PLP yeast	Sm TGR block
COc1ccc(-c2c[n+]3c(n2-c2ccccc2)CCCCC3)cc1	?	-8%	1µM*	-7%	-9%	3%
COc1ccccc1NC(=S)NNC(=O)c1ccc(O)cc1	0.37µM*	4%	nt	-14%	7%	8%
CCOc1ccc(S(=O)(=O)N(CC(=O)N/N=C/c2ccc(-c3ccc([N+](=O)[O-])cc3)o2)c2ccccc2)cc1	49%	-5%	4%	13µM*	7%	-26%
CCCS(=O)(=O)c1ncc(Cl)c(C(=O)Nc2ccc(S(=O)(=O)Nc3ncccn3)cc2)n1	?	1%	41%	-14%	6%	13µM*
CC(C)=CC(=O)N1CC[C@@H](N2CCN(c3ccccc3F)CC2)[C@H](O)C1	?	5%	-15%	-9%	0%	-16%
Cc1ccccc1Nc1nc(-c2sc(NC(=O)c3ccccc3)nc2C)cs1	12µM*	-8%	9.3µM*	-27%	-4%	-2%
COc1ccc(OC)c(/C=C2\SC(N3CCCC(C)C3)=NC2=O)c1 (stereo unspecified)	4%	-1%	?	4%	0%	2%
CCN(CC)S(=O)(=O)c1ccc2c(c1)N(CC(=O)N1CCN(c3cccc(C)c3C)CC1)C(=O)CO2	nt	3%	nt	nt	nt	4%
Nc1nnc2c(n1)[nH]c1ccccc12	nt	2%	nt	nt	nt	-1%
CCCc1cc(=O)oc2cc(C)cc(OCC(=O)NC3CC3)c12	2.1µM*	-10%	1.7µM*	-3%	-4%	-12%
CS(=O)(=O)c1ccc2nc(NC(=O)Nc3cccc(Cl)c3)sc2c1	?	?	?	13µM*	3%	-12%
COc1ccc(-n2cc(CNC3CCC(O)CC3)c(-c3cccc(F)c3)n2)cc1 (stereo unspecified)	?	-1%	?	73%	0%	8%
CCOC(=O)c1sc(NC(=O)CCCn2nc([N+](=O)[O-])c(Cl)c2C)c(C(=O)OCC)c1C	1.3µM*	-11%	2%	-10%	16%	-12%
O=C(/C=C/N1CCOCC1)c1cc2ccccc2o1	48%	-5%	91%	-45%	-12%	?
COc1ccc(-c2cc(C(=O)N3CC4(C)CC3CC(C)(C)C4)no2)cc1OC (stereo unspecified)	?	-3%	0.93µM*	26%	5%	8%
COc1ccc(C(=O)COC(=O)c2ccc3c(c2)NC(=O)CS3)c(OC)c1	?	-5%	0%	-46%	-2%	-8%
Cc1c(Cl)c([N+](=O)[O-])nn1CCCC(=O)NCCc1ccccc1	7.4µM*	0%	41%	13%	0%	-7%
CC1CCCC(C)N1C(=O)CSc1nnc(CSc2ncccn2)n1C (stereo unspecified)	10µM*	-7%	-6%	-15%	0%	5%
N=C1SC(c2ccccc2)C(=O)N1c1ncc(Cc2ccccc2)s1 (stereo unspecified)	?	8%	?	32µM*	-5%	1%
CCN(CC)CCn1c2c(c(SCC(=O)Nc3ccc4c(c3)OCCO4)nc1=O)CCCC2	2.9µM*	-1%	?	0%	8%	?
CC(C)N1C(=O)c2ccccc2C1C(=O)NC1CCCCCC1 (stereo unspecified)	0.74µM*	-14%	-15%	-4%	7%	-2%
Cc1ccc(-c2cc3c(nn2)-c2ccccc2C3=O)cc1	0.37µM*	-1%	0.52µM*	-32%	-4%	-17%
O=C(/C=C/c1ccc2c(c1)OCO2)N1CCN(c2n[nH]c(=O)[nH]c2=O)CC1	-21%	-7%	-8%	-6%	0%	-15%
Cc1ccc(N/N=C(\C#N)C(N)=S)c(C)c1	?	1%	4%	3.5µM*	-137%	?
COc1ccc(/C=N/NC(=O)c2cc(C(C)(C)C)[nH]n2)cc1COc1ccc(F)cc1F	13µM*	-6%	?	-2%	2%	2%
SMILES	Pf growth 96h	AmpC detergent	Pf growth 48h	AmpC no deterg	SARS PLP yeast	Sm TGR block
CCCc1ccc(OCc2ccc(C(=O)N3CCN(c4ccccn4)CC3)o2)c(OC)c1	-1%	-2%	13µM*	163%	-11%	-16%
Cc1ccc(CCN2CC(C(=O)NCCCN(C)Cc3ccccc3)CC2=O)cc1 (stereo unspecified)	73%	-6%	24%	64%	-10%	-4%
COc1ccc(C2c3cc(OC)c(OC)cc3CC(=O)N2c2ccc(C)cc2)cc1 (stereo unspecified)	nt	13%	nt	nt	nt	12%
C=CCN1C2CCCC1CC(NC(=S)Nc1ccc(Cl)cc1)C2 (stereo unspecified)	29%	-5%	?	-31%	0%	nt
Cn1c(=O)c2c(ncn2CC(=O)N/N=C/C(Cl)=C/c2ccccc2)n(C)c1=O	43%	5%	17%	2%	?	-2%
Cc1ccc(OCC(=O)NNc2c3ccccc3nc3ccccc23)cc1	?	-11%	9.3µM*	-23%	-23%	0%
CCCCN(CC)CCNC(=O)CCn1cnc2onc(-c3ccc(F)cc3)c2c1=O	nt	24%	nt	nt	nt	3%
CCOc1ccc(/C=C2/Sc3ccc(C(=O)NCC4CCCO4)cc3N(C)C2=O)cc1OC (stereo unspecified)	13µM*	2%	8.3µM*	143%	?	?
CS(=O)(=O)NCCSCc1ccco1	-18%	-11%	32%	-23%	0%	20µM*
Cc1ccc(S(=O)(=O)N2CCN(c3nc4ccccc4nc3-n3nc(C)cc3C)CC2)cc1	17%	?	10µM*	-4%	5%	1%
COCCNC(=O)c1ccccc1NC(=O)Nc1ccccc1	7.4µM*	-6%	30%	0%	0%	nt
